# Results from PubChem BioAssay AID1036 (National Center for Advancing Translational Sciences (NCATS), 2008).
# Inconclusive results are not listed. Activity calls are given as the source filed them. The call rests on the fitted dose curve.
# Experiment: NSCLC 1 Cell Viability Secondary Assay for qHTS Assay for Epigenetic Modulator
# Conditions: NSCLC 1 cells viability, MTS absorbance, 4 days
# Source text: NIH Molecular Libraries Screening Centers Network [MLSCN] NIH Chemical Genomics Center [NCGC] MLSCN Grant: 1 X01 MH079860-01 Assay Provider: Elisabeth D. Martinez, University of Texas SW Medical Center NCGC Assay Overview: This secondary assay characterizes selected actives identified in the qHTS of the Locus Derepression (LDR) assay (PubChem AID 597). The LDR assay detects the derepression of a GFP reporter that is stably integrated in a region of the genome of murine c127i mammary cells that is presumably silenced. Compounds that cause derepression of the locus to express GFP are identified by enumerating GFP positive cells using a laser-scanning microplate cytometer. […] NSCLC 1 cell viability was measured using Cell Titer 96 AQueous One (Promega), an assay which detects the ability of metabolically active cells to reduce a tetrazolium salt substrate (MTS), into a soluble formazan product that can be measured by colorimetry.
# NCGC Assay Protocol Summary NSCLC 1 cells were plated in 96-well flat bottom tissue culture dishes (Corning) and grown overnight at 37 C and 5% CO2, then treated with compounds, incubated 4 days, and assayed for viability using the Cell Titer 96 AQueous One kit (Promega) according to the manufacturer's protocol. Absorbance at 490 nm and 650 nm (reference) was measured by a Spectra Max (Molecular Devices). […]
smiles,measurement,value
CN1CSC(=S)N(C)C1,outcome,inactive
